D1 potentiator = human D1 dopamine receptor positive modulation | P21728 | HEK293 TREx D1 cells, calcium flux, dopamine EC20 potentiation | potentiation, % at 10 µM | hit rate 0.036% among 360,000 | AID 504651; in the data active = potentiation above about 30%; note: 0% is about no effect
TRHR enhancer = TRH receptor (human) allosteric enhancement | TRHR cells, fluo-8 calcium fluorescence, EC20 TRH enhancement | hit rate 0.66% among 360,000 | enhancement, % at 2 µM; in the data active = enhancement above about 30%; note: 0% is about no effect
Target sequence (P34981 whole entry, looked up): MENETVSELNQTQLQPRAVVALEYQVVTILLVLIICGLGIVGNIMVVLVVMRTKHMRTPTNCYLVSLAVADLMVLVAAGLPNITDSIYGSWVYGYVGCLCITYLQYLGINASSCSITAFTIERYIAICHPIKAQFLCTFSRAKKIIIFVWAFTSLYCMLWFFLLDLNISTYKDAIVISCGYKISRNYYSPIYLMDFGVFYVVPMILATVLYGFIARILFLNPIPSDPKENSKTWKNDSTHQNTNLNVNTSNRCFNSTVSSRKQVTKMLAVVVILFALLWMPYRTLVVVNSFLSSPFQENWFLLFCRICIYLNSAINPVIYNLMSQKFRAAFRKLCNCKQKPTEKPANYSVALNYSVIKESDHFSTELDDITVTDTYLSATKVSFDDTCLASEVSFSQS
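TRHR-expressing cells loaded with fluo-8 calcium dye were read kinetically (ex 480/em 530) during compound addition, then stimulated with an EC20 of TRH (10 nM final). Enhancement of the Gq-mediated intracellular calcium response was scored.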
TRHR agonist = agonists of human TRH receptor; P34981; TRHR cells, calcium flux fluo-8, FDSS agonist mode; activation, % at 2 µM; hit rate 0.18% among 360,000; AID 493084; note: 0% is about no effect
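Agonist-mode FDSS calcium read (Ex 480/Em 530, 1 s cycles) in 1536-well TRHR cells with fluo-8 dye, after 10-cycle baseline and 23 nL compound addition; TRH at EC20 (10 nM final) added afterwards for the enhancer phase.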
D1 antag = antagonists of human D1 dopamine receptor; HEK293 TREx D1 cells, calcium flux, dopamine EC80; active compounds read low; activity change, negative = inhibition, % at 10 µM; hit rate 3.2% among 360,000; AID 504652; P21728; in the data active = activity change below about -30%; note: % is set by controls: 0 for no effect and ±100 for the full control effect
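Tetracycline-induced HEK293 Trex D1 cells, force-coupled to calcium, dye-loaded; compounds added and read 180 s, then EC80 dopamine added and calcium flux tracked kinetically another 180 s.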
D1 ag = activates the human D1 dopamine receptor | activation, % at 2 µM | HEK293 T-REx D1 cells, calcium flux, agonist mode | hit rate 1% among 360,000 | P21728; note: 0% is about no effect
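Agonism was scored from calcium flux recorded over 180 s (1 read/s) after pintool compound addition, following a 10-cycle baseline. Cells were inducible force-coupled HEK293 TREx D1, plated overnight at 30 C and loaded with no-wash calcium dye.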
Numbers without * were called inactive; . = no result given; ! = not active in a repeat. Hits are enriched below; roughly 4.7% of the tested compounds scored in any of these assays. Cut-off read from the data, not from the text of the source, unless noted: active = activation above about 30%; inactive = the rest.

SMILES | D1 potentiator | TRHR enhancer | TRHR agonist | D1 antag | D1 ag
COc1ccc(NC(=S)Nc2cccc(C(F)(F)F)c2)c(C)c1 | -4 | -7 | 0 | . | 2
CCOC(=O)c1sc2ccccc2c1OC(=O)c1ccccc1 | 4 | -1 | 1 | 4 | 9
O=C(/C=C/c1ccc(F)cc1)Nc1nc2ccccc2[nH]1 | -1 | -14 | -2 | -31* | 5
O=C1c2cc(F)ccc2OC2(CCNCC2)C12CC(c1ccccc1)=NO2 (stereo not drawn) | -3 | -8 | 2 | -13 | 43*
COc1ccc(-c2ccc(=O)n(Cc3ccccc3)n2)cc1 | -2 | -1 | 0 | -24 | 0
Cc1cccc(CC(=O)Nc2ccc3nc(N4CCC(C)CC4)cc(C)c3c2)c1 | 1 | -6 | 0 | -15 | 4
O=C(OCCN1C(=O)c2ccccc2C1=O)c1cc(S(=O)(=O)N2CCOCC2)ccc1F | -6 | 0 | 0 | -24 | 0
Cc1cc(C)c2c(=O)cc(C(=O)Nc3sc4c(c3C(=O)NCC3CCCO3)CCCC4)oc2c1 (stereo not drawn) | 0 | 2 | 0 | -16 | -1
Cc1ccc(C)c(N2CCN(C(=O)Cn3cnc4nc5c(cc4c3=O)CCCC5)CC2)c1 | 0 | 0 | 0 | 0 | 8
O=C(c1cc(-c2ccccc2O)on1)N1CCc2ccccc2C1 | -6 | -1 | 0 | -32* | 3
O=c1c2ccccc2[nH]c(=S)n1CCCN1CCN(c2ccccc2)CC1 | -10 | 1 | 0 | -58* | 1
Cc1c(CN2CCN(CC(C)(C)C)C(CCO)C2)[nH]c2ccccc12 (stereo not drawn) | -2 | 20 | 1 | 21 | 3
COc1ccc(C(=O)NNC(=O)C(NC(=O)c2ccccc2NC(=O)c2ccco2)C(C)C)cc1 (stereo not drawn) | 0 | 0 | 0 | -4 | 2
N#Cc1c(-c2ccc(Cl)cc2)ccn2nc(C3CCCCC3)nc12 | -4 | -4 | 2 | -31* | -3
Cc1ccc(S(=O)(=O)NCC(=O)N(CC(=O)NCc2ccco2)Cc2ccccc2)cc1 | -4 | -5 | 0 | 17 | 2
CCN(CC)CCNC(=O)c1ccc2c(=O)n(C3CCCC3)c(=S)[nH]c2c1 | -16 | -2 | 0 | -40* | 30*
Cc1cc(=O)oc2cc(OCC(=O)N3CCCc4ccccc43)ccc12 | -8 | -10 | -3 | -35* | 2
O=C(C1CCN(CCCc2ccccc2)CC1)N(CCc1ccccc1)Cc1ccccc1 | -2 | 0 | 0 | -45* | 26
CC[C@@H](C(=O)[C@@H](C)[C@@H](O)[C@H](C)CCc1ccc(C)c(O)c1C(=O)O)[C@H]1O[C@](CC)([C@H]2CC[C@](O)(CC)[C@H](C)O2)C[C@@H]1C | 4 | 40* | 100* | -64* | 207*
CN1CCN(S(=O)(=O)c2cccc(C(=O)Nc3nc(-c4ccccc4)cs3)c2)CC1 | -5 | 9 | -1 | -32* | 15
O=C(/C=C/c1cn(CC(O)CN2CCCCC2)c2ccccc12)c1ccccc1 (stereo not drawn) | -5 | -1 | 2 | -50* | 31*
Cc1ccc(C(=O)/C=C/c2cn(CC(O)CN3CCCCCC3)c3ccccc23)cc1 (stereo not drawn) | -3 | 5 | 4 | -24 | 59*
CCN(CC(=O)Nc1ccc(NC(C)=O)cc1)C(=O)c1ccccc1SCC(=O)N1CCCC1 | -3 | -1 | 0 | -4 | 0
COc1cccc(CC(=O)OC(C)C(=O)Nc2ccc(Cl)cn2)c1 (stereo not drawn) | -2 | -5 | -1 | -35* | 4
O=C1c2cccc3c(N4CCCCC4)ccc(c23)C(=O)N1c1cccc(O)c1 | 10 | 5 | 73* | 2 | 300*
SMILES | D1 potentiator | TRHR enhancer | TRHR agonist | D1 antag | D1 ag
CCc1nn2c(=O)cc(COC(=O)CNC(=O)c3ccccc3)nc2s1 | -7 | 4 | -1 | -2 | 2
O=C1CN2C(=N1)N(Cc1ccccc1)c1ccccc12 | -11 | -14 | 0 | -87* | 1
Cc1ccc(-n2nc(C(=O)N3CCN(c4ccccc4F)CC3)c3c4ccccc4n(C)c3c2=O)cc1 | 1 | 2 | 3 | 2 | 5
COc1ccc(C2CC(c3ccccc3)=NN2c2ccc(Cl)c(C(=O)O)c2)cc1 (stereo not drawn) | 0 | 7 | 0 | -5 | 8
Cc1ccsc1C1C(C#N)=C(N)N(N(C)C)C2=C1C(=O)CCC2 (stereo not drawn) | -2 | 5 | 0 | -35* | 7
COc1cccc(C(C2=C(O)CC(C)(C)CC2=O)C2C(=O)CC(C)(C)CC2=O)c1 (stereo not drawn) | -3 | 34* | 0 | -2 | 1
Cc1cccc(-n2ncc3c(NC4CCCC4)ncnc32)c1 | -1 | -1 | -1 | -34* | -4
Nc1c(-c2nc(-c3cccs3)no2)nnn1-c1cccc(F)c1 | 1 | 12 | 1 | 9 | 3
COc1ccccc1N1CCN(CCCCNC(=O)c2ccc3ccccc3c2)CC1 | -5 | -7 | -1 | -54* | 11
COc1ccc(OCC(=O)OCc2cc(=O)n3nc(C4CC4)sc3n2)cc1 | -3 | 2 | 0 | -29 | 2
O=C(CN1C(=O)CC(c2ccc(F)cc2)=Nc2ccccc21)NCc1ccccc1Cl | 2 | -3 | 1 | -46* | 3
CCc1cccc(NC(=O)c2c(N3CCCC3=O)c3cc(C)ccc3n2C)c1 | 2 | 1 | 0 | 2 | 3
FC(F)(F)c1cnc(Oc2cccc3ccccc23)c(Cl)c1 | -1 | 6 | 0 | 2 | 0
CCC(Cn1nnc2ccccc2c1=O)NC(=O)Nc1ccc(C)cc1C (stereo not drawn) | 3 | -18 | -1 | 26 | 0
Cc1cccc(C(c2sc3nc(-c4ccco4)nn3c2O)N2CCN(c3ccccc3)CC2)c1 (stereo not drawn) | 3 | 6 | 0 | . | 1
CCCCN1C(=O)/C(=C/C=C2\N(C)c3ccccc3C2(C)C)SC1=S | 0 | -6 | 29 | -14 | 67*
O=C(CN1CCN(Cc2ccc(F)cc2)CC1)Nc1nc2ccccc2s1 | -3 | -7 | 0 | -30* | 12
Cc1nn(-c2ccccc2)c(-n2cccc2)c1C(=O)NCCCN1CCN(c2ccccc2F)CC1 | -4 | 4 | -1 | -33* | 1
Cc1ccc(C)c(N2CCN(C(=O)C3CCN(c4nc(-c5ccc(C(C)C)cc5)no4)CC3)CC2)c1 | 0 | -13 | 0 | 0 | 2
Cc1ccc(Cl)cc1N1CCN(C(=O)c2cccn2-c2nnc(N3CCCC3)s2)CC1 | 0 | -5 | 0 | 9 | 4
CC(C)(C)c1ccc(S(=O)(=O)NC(Cc2ccccc2)C(=O)O)cc1 (stereo not drawn) | 0 | -6 | 0 | -32* | 3
Cc1c(C(=O)Nc2ccc(F)c(C(F)(F)F)c2)sc2nc(-c3ccccc3)cn12 | -3 | 6 | 1 | 13 | 8
Cc1cccc(-c2nc3scc(CCNS(=O)(=O)c4ccc5c(c4)OCCO5)n3n2)c1 | 0 | -2 | 0 | . | 8
CCCCN(C(=O)c1[nH]c(C)c(C(=O)OCC)c1C)c1c(N)n(CCCC)c(=O)[nH]c1=O | 4 | 5 | 0 | -18 | 1
CCCCOc1ccc(CONS(=O)(=O)c2ccc(NC(C)=O)cc2)cc1Cl | -6 | 2 | 2 | -11 | 136*
CCCN(CCC)C(=O)Cn1c(=O)n(-c2ccc(CC)cc2)c(=O)c2c3c(sc21)CCC3 | 0 | 14 | -1 | -5 | 0

Compound activity: PubChem BioAssay, National Center for Advancing Translational Sciences (NCATS)
